TDP1 cell CPT = growth inhibition of DT40 Tdp1-/-;hTDP1 cells with camptothecin (screen for TDP1 inhibitors); chicken DT40 Tdp1-/-;hTDP1 cells + 20 nM CPT, ATP luminescence, 48 h; Potency, µM (series often up to 46.2 µM), without a hit: at the highest dose activity change, negative = growth inhibition, hits mostly inhibitors; hit rate 12% among 420,000; further: potency means the concentration at half of the fitted maximal effect; nearly all actives have a fitted effect of over 55% in size
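Chicken DT40 Tdp1-/- cells complemented with human TDP1, 400 cells/well, exposed to compounds plus 20 nM camptothecin for at least 48 h at 37 C; viability read as ATP content by CellTiter-Glo luminescence.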
ELG1 repair inh = blocks ELG1-dependent DNA repair in HEK293T cells | HEK293T ELG1-luciferase reporter, luminescence, 16 h; DNA damage induced by 5-fluorouridine | Potency, µM (titrated, usually from 46.1 µM), for the others: at the highest dose activity change, negative = inhibition, hits mostly inhibitors | hit rate 2.3% among 330,000 | AID 504467; further: potency means the concentration at half of the fitted maximal effect; nearly all actives have a fitted effect of over 55% in size
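Quantitative HTS, concentration-response format. 2,000 cells/well co-treated with 5-fluorouridine and compound, 16 hr in 5% CO2 at 37 °C; ONE-Glo luminescence read after 30 min.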
HT1080-NT tox = kills 2HG-producing HT-1080-NT fibrosarcoma cells | HT-1080-NT fibrosarcoma viability, CellTiter-Glo ATP luminescence, 48 h | Potency, µM (doses to about 46.1 µM), for the others: at the highest dose activity, negative = less viability, actives largely listed as cytotoxic | hit rate 1.6% among 360,000;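 further: NT is the 2HG producing partner of a matched IDH1 knockdown line; potency means the concentration at half of the fitted maximal effect; 0% = DMSO-treated cells and -100% = media-only wells without cells; nearly all actives have a fitted effect of over 55% in size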
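A 48-hour cytotoxicity screen used HT-1080-NT cells plated 2 hours before compound delivery. ATP-based CellTiter-Glo luminescence measured viability, normalized to DMSO and no-cell controls.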
IL-1B inflam inh = inhibitors of inflammasome signaling (IL-1 beta secretion) | activity change, % at 57.5 µM | hit rate 4.7% among 360,000 | THP-1 LPS/ATP IL-1B secretion, AlphaLISA, 16 h; hits give low values; in the data active means activity change below about -50%; inconclusive means mostly about -30% to -49%
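THP-1 cells pretreated 1 hr with compounds (up to 57.5 uM final), then stimulated with LPS (250 ng/mL final) plus ATP (1.25 mM final); secreted IL-1B measured by AlphaLISA after 16 hr, decreased signal indicating inhibition.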
HT1080 IDH1KD tx = HT-1080 IDH1 knockdown cell toxicity (counter line). hit rate 2% among 360,000. Potency, µM (top dose mostly 46.1 µM), for inactives: at the highest dose activity, negative = toxicity, hits mostly cytotoxic. AID 686971. HT-1080 IDH1 knockdown viability, ATP luminescence, 48 h;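 further: potency means the concentration at half of the fitted maximal effect; 0% = DMSO wells and -100% = cell-free medium wells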
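In this qHTS, HT-1080 cells depleted of IDH1 are exposed for 48 h at 37 °C to compound titrations. Toxicity is scored from CellTiter-Glo luminescence, with DMSO as full viability and medium alone as none.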
TDP1 cell noCPT = qHTS for Inhibitors of human tyrosyl-DNA phosphodiesterase 1 (TDP1): qHTS in cells in absence of CPT. DT40 Tdp1-/- hTDP1 cells, no CPT, ATP luminescence, 48 h. Potency, µM (highest dose often 46.2 µM), without a hit: at the top dose activity change, negative = growth inhibition, actives largely listed as inhibitors. hit rate 15% among 420,000. AID 686978, 2013; further: potency means the concentration at half of the fitted maximal effect; nearly all actives have a fitted effect of over 55% in size
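Readout: luminescence from CellTiter-Glo after 30 min in the dark at RT. Cells: DT40 Tdp1-/- with stable hTDP1, 400/well. Exposure: compounds alone, ≥48 hr, 37 °C.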
Active calls of the source: *; ? = inconclusive; · = not tested or not shown; ! = not active in a repeat. Rows were chosen to be rich in hits. Some 19% of all compounds tested hit in one or more screens of this group. Unless noted, the call rests on the fitted dose curve; in most records, active means well fitted curve in the direction sought with a large enough effect; inconclusive means small, poorly fitted or top-dose-only effect, or another doubt; inactive means no such curve, though single readings can be large; an effect the other way counts as inactive or inconclusive. Unless noted, on the % scale 0 is the no-effect control and ±100 the full control effect.

SMILES	TDP1 cell CPT	ELG1 repair inh	HT1080-NT tox	IL-1B inflam inh	HT1080 IDH1KD tx	TDP1 cell noCPT
Clc1ccc(Cn2c(CN3CCCC3)nc3ccccc32)cc1	?	-1%	·	·	·	7.2µM*
Cc1cccc(NC(=S)N2CCC(NC(=O)C3CCCCC3)CC2)c1	-3%	1%	-7%	-3	13%	-12%
CCCN(CCC)c1nc2ccccc2nc1C(C#N)C(=O)OC(C)COC (stereo not drawn)	23µM*	12%	-18%	-51*	-3%	23µM*
Cc1cc(C)c2nc(C)cc(Nc3ccc(C(=O)N(C)C)cc3)c2c1	18%	-25%	-1%	12	1%	-10%
CC(NC(=O)Cc1ccccc1[N+](=O)[O-])c1ccccc1 (stereo not drawn)	·	1%	·	·	·	·
COc1ccccc1/C=N/NC(=O)c1ccc(N(C)S(=O)(=O)c2ccccc2)cc1	-19%	-18%	0%	5	-2%	-15%
COc1cc(OC)c(NC(=O)CCc2nc(C3=CCN(Cc4cccc(Cl)c4)CC3)no2)cc1Cl	23µM*	·	·	·	·	8.2µM*
O=C(NCCCNc1ccc(C(F)(F)F)cc1[N+](=O)[O-])c1ccc(Cl)cc1	?	-19%	?	-17	?	-22%
c1ccc(C[C@H]2COc3c4ccccc4nn32)cc1	12%	·	9%	-10	3%	-17%
Cc1oc2ncnc(N3CCCCC3)c2c1C(=O)N1CCN(c2cccc(C(F)(F)F)c2)CC1	16µM*	·	·	·	·	13µM*
COc1ccccc1NC(=O)C1=C(C)Nc2nc(SCc3ccccc3C)nn2C1CC(C)C (stereo not drawn)	-73%	·	·	·	·	21µM*
CCOC(=O)c1c(-c2ccco2)csc1NC(=O)COC(=O)c1cnc(C)cn1	-6%	6%	6%	-1	0%	-9%
CCOC(=O)/C=C1\CC(C(=O)OCC)Oc2c(OC)cccc21 (stereo not drawn)	?	3%	5%	14	1%	23µM*!
O=C(Nc1cccc(NC(=O)c2ccco2)c1)c1ccccc1	-20%	0%	-7%	-12	1%	-16%
O=C(N/N=C/c1ccc([N+](=O)[O-])o1)C(=O)Nc1ccc(C(=O)O)cc1	-24%	-12%	-17%	18	9%	-14%
Cc1ccc2[nH]c3c(Cl)ncnc3c2c1	18%	?	?	·	?	-17%
CN(Cc1ccc(Cl)cc1Cl)C(=O)CNC(=O)c1ccco1	5%	-2%	26%	-11	8%	5%
CCN(CC)S(=O)(=O)c1cc(C(=O)Oc2cccc(-c3cnc4ccccc4n3)c2)ccc1Br	?	?	-2%	15	0%	18µM*
O=C(Nc1cccc(Cl)c1N1CCCC1)c1cccc(-c2cc3ccccc3oc2=O)c1	18µM*	14%	3%	34	1%	?
Cc1[nH]c2ccccc2c1CC#N	?	15%	-5%	18	22%	-11%
CC(=O)NC/C(C)=N\Nc1ccc([N+](=O)[O-])cc1	?	?	4.6µM*	-23	3.7µM*	?
O=c1c2ccccc2nc2c3ccccc3c(NCCO)nn12	13µM*	-5%	29%	0	13%	?
COc1ccc(-c2noc(-c3ccc(NC4CCCCC4)c([N+](=O)[O-])c3)n2)cc1OC	21µM*	·	·	·	·	?
COc1ccc(-n2c(=O)c(CCc3ccccc3)nc3cnc(N4CCN(C)CC4)nc32)cc1	-10%	·	·	·	·	-25%
O=C(c1cnn(-c2ccccc2)c1)c1cc(Br)ccc1O	-29%	12%	12%	-9	10%	?
SMILES	TDP1 cell CPT	ELG1 repair inh	HT1080-NT tox	IL-1B inflam inh	HT1080 IDH1KD tx	TDP1 cell noCPT
O=C(NCC1CCCO1)C(c1cccs1)N(Cc1cccs1)C(=O)c1ccc(-c2ccccc2)[nH]1 (stereo not drawn)	13µM*	?	-23%	?	?	?
O=C(Oc1c(CN2CCOCC2)cc(Cl)c2cccnc12)c1ccccc1Br	4.6µM*	8.2µM*	?	105	?	4.6µM*
COc1ccc(CN(C)C(=O)C23CC4CC(CC(Cl)(C4)C2)C3)c(OC)c1OC	23µM*	26µM*	5%	?	1%	21µM*
Cc1cc(C)nc(SCC(=O)Nc2nc(-c3ccccc3)c(-c3ccccc3)o2)n1	?	-20%	2%	-1	2%	23µM*
Cc1cc(Cl)ccc1NC(=O)CN1CCC(C(O)(c2ccccc2)c2ccccc2)CC1	?	-18%	?	-61*	?	?
Cc1ccc(C)c(C(=O)OCC(=O)N(C)c2ccccc2)c1	25%	5%	19%	7	19%	-24%
COc1cccc(Cn2c(Oc3ccccc3)nc3c2c(=O)n(C)c(=O)n3C)c1	-30%	?	-22%	19	-20%	?
CCCCNC(=S)Nc1ccc(-c2nc3ccc(C)cc3s2)cc1	?	?	4%	6	10%	18µM*
CCNc1nc(SCCOc2ccc(Br)cc2)nc(N(C)C)n1	?	?	0%	6	-6%	15µM*
COc1ccc(-c2cc(C(=O)N/N=C/c3cc(OC)c(OC)cc3OC)c3ccccc3n2)cc1	10µM*	·	-2%	-7	-21%	9.2µM*
Cc1ccc(OCCC(=O)N(CCC(C)C)c2c(N)n(Cc3ccccc3)c(=O)[nH]c2=O)cc1	-9%	1%	-9%	-1	-9%	21µM*
O=C(N/N=C/c1cn(-c2ccccc2)nc1-c1ccc(F)cc1)c1ccc(Br)o1	21µM*	?	-4%	-56*	-12%	23µM*
CCc1cc2c(NC(Cc3ccccc3)C(=O)O)nc(C)nc2s1 (stereo not drawn)	-2%	-4%	5%	32	1%	-25%

Screening results (PubChem BioAssay)
